Our source for the nuclei count, normalised and p53-positive nuclei, normalised values is PubChem BioAssay AID1508601 (ICCB-Longwood Screening Facility, Harvard Medical School, 2020).

The whole screen tested about 5,700 compounds, of which about 85 (1%) were called active. Rule as the data show it: active = p53-positive nuclei above about 36% (passing the limit was not always enough); inactive = the rest. The sample as a whole holds a higher share of actives than the screen did.

Test [1] in a line: nuclear p53 accumulation, HPV+ cells – imaging, p53-positive nuclei imaging, 24 h, 48 h (AID 1508601). As to conditions: 24/48 h.
Test [2] has as its target Cellular tumor antigen p53 (Homo sapiens) (UniProt P04637). Described as above. As to conditions: 24/48 h, stronger effect = higher value.
The mark [3] stands for this setting: measured here: cell number at 24 h, Library stock concentration: 3.33 mM.
Setting [4] is: measured here: cell number at 48 h, Library stock concentration: 3.33 mM.
The mark [5] stands for this setting: Library stock concentration: 3.33 mM.
Setting [6] is: measured here: p53 positive nuclei at 24 h, Library stock concentration: 3.33 mM.
Setting [7] is: measured here: cell number at 24 h, Library stock concentration: 80 uM.
The mark [8] stands for this setting: measured here: cell number at 24 h, Library stock concentration: 400 uM.
[9] abbreviates: measured here: cell number at 24 h, Library stock concentration: 2 mM.
The mark [10] stands for this setting: measured here: cell number at 24 h, Library stock concentration: 10 mM.
Setting [11] is: measured here: cell number at 48 h, Library stock concentration: 80 uM.
Setting [12] is: measured here: cell number at 48 h, Library stock concentration: 400 uM.
Setting [13] is: measured here: cell number at 48 h, Library stock concentration: 2 mM.
The mark [14] stands for this setting: measured here: cell number at 48 h, Library stock concentration: 10 mM.
Setting [15] is: Library stock concentration: 80 uM.
Setting [16] is: Library stock concentration: 400 uM.
The mark [17] stands for this setting: Library stock concentration: 2 mM.
Where [18] appears, read: Library stock concentration: 10 mM.
Where [19] appears, read: measured here: p53 positive nuclei at 24 h, Library stock concentration: 80 uM.
Where [20] appears, read: measured here: p53 positive nuclei at 24 h, Library stock concentration: 400 uM.
Where [21] appears, read: measured here: p53 positive nuclei at 24 h, Library stock concentration: 2 mM.
[22] abbreviates: measured here: p53 positive nuclei at 24 h, Library stock concentration: 10 mM.
Where [23] appears, read: measured here: cell number at 24 h, concentration not given here.
Where [24] appears, read: measured here: cell number at 48 h, concentration not given here.
Setting [25] is: measured here: p53 positive nuclei at 24 h, concentration not given here.

Chain of Cellular tumor antigen p53 (Homo sapiens) (P04637 whole entry, looked up): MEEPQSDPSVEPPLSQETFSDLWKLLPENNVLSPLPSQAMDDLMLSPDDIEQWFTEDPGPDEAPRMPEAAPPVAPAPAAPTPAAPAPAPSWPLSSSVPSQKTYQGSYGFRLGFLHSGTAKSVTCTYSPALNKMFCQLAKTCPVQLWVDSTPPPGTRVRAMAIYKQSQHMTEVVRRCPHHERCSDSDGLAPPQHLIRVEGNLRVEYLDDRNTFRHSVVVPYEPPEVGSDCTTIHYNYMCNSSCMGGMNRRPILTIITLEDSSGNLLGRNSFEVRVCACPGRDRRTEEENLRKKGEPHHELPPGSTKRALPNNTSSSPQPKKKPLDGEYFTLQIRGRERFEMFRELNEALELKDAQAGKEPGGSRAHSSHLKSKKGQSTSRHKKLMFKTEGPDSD

For `O=c1[nH]c2ccc(Cl)cc2c(NC2CN3CCC2CC3)c1-c1nc2ccccc2[nH]1` (stereo not drawn), the nuclei count, normalised is 52.7% in test [1] (setting [3]) and 33.7% in test [1] (setting [4]). The values for the p53-positive nuclei, normalised in test [2] (setting [5]) and in test [2] (setting [6]) were 34% (inactive) and 8.33%, respectively.

Regarding `C[C@]12C=CC(=O)C=C1CC[C@@H]1[C@@H]2CC[C@]2(C)OC(=O)CC[C@@H]12`, the nuclei count, normalised in test [1] (setting [7]) amounted to 87.6%; in test [1] (setting [8]), 90.3%; in test [1] (setting [9]), 93%; in test [1] (setting [10]), 89.5%; in test [1] (setting [11]) it was 95.1%; in test [1] (setting [12]) it was 95%. The nuclei count, normalised in test [1] (setting [13]) was 99.5%; in test [1] (setting [14]), 97.4%. The p53-positive nuclei, normalised in test [2] (setting [15]) is -0.0445% (inactive); in test [2] (setting [16]), 0.096% (inactive); in test [2] (setting [17]), -0.0494% (inactive); in test [2] (setting [18]), -0.00393% (inactive); in test [2] (setting [19]) it was -0.0455%; in test [2] (setting [20]) it was 0.101%. Besides, the p53-positive nuclei, normalised is 0.166% in test [2] (setting [21]) and -0.0487% in test [2] (setting [22]).

Take `CC1=CC(=O)c2c(O)cccc2C1=O`: the nuclei count, normalised was determined as 119% in test [1] (measured here: cell number at 24 h, Library stock concentration: 500 nM); 116% in test [1] (measured here: cell number at 24 h, Library stock concentration: 1.5 uM); 126% in test [1] (measured here: cell number at 24 h, Library stock concentration: 4.6 uM); 115% in test [1] (measured here: cell number at 24 h, Library stock concentration: 13.7 uM); 118% in test [1] (measured here: cell number at 24 h, Library stock concentration: 41 uM); 108% in test [1] (measured here: cell number at 24 h, Library stock concentration: 123 uM). In addition, the nuclei count, normalised in test [1] (measured here: cell number at 24 h, Library stock concentration: 370 uM) was found to be 94.6%; in test [1] (measured here: cell number at 24 h, Library stock concentration: 1.111 mM), 55.5%; in test [1] (measured here: cell number at 24 h, Library stock concentration: 3.333 mM), 48.6%; in test [1] (setting [10]) it was 49%; in test [1] (measured here: cell number at 48 h, Library stock concentration: 500 nM) it was 113%; in test [1] (measured here: cell number at 48 h, Library stock concentration: 1.5 uM) it was 115%. The nuclei count, normalised in test [1] (measured here: cell number at 48 h, Library stock concentration: 4.6 uM) is 120%; in test [1] (measured here: cell number at 48 h, Library stock concentration: 13.7 uM), 115%; in test [1] (measured here: cell number at 48 h, Library stock concentration: 41 uM), 118%; in test [1] (measured here: cell number at 48 h, Library stock concentration: 123 uM), 111%; in test [1] (measured here: cell number at 48 h, Library stock concentration: 370 uM), 102%; in test [1] (measured here: cell number at 48 h, Library stock concentration: 1.111 mM), 32.4%. For the same compound, the nuclei count, normalised in test [1] (measured here: cell number at 48 h, Library stock concentration: 3.333 mM) is 31.9%; in test [1] (setting [14]), 32.5%. Also, the p53-positive nuclei, normalised is -0.129% (inactive) in test [2] (Library stock concentration: 500 nM); -0.0912% (inactive) in test [2] (Library stock concentration: 1.5 uM); 0.131% (inactive) in test [2] (Library stock concentration: 4.6 uM); -0.0585% (inactive) in test [2] (Library stock concentration: 13.7 uM); -0.0569% (inactive) in test [2] (Library stock concentration: 41 uM); 0.196% (inactive) in test [2] (Library stock concentration: 123 uM). The p53-positive nuclei, normalised was -0.0821% (inactive) in test [2] (Library stock concentration: 370 uM); 48.3% (active) in test [2] (Library stock concentration: 1.111 mM); 2.14% (inactive) in test [2] (Library stock concentration: 3.333 mM); -0.248% (inactive) in test [2] (setting [18]); 0.0252% in test [2] (measured here: p53 positive nuclei at 24 h, Library stock concentration: 500 nM); 0.031% in test [2] (measured here: p53 positive nuclei at 24 h, Library stock concentration: 1.5 uM). In addition, the p53-positive nuclei, normalised was -0.0368% in test [2] (measured here: p53 positive nuclei at 24 h, Library stock concentration: 4.6 uM); 0.0863% in test [2] (measured here: p53 positive nuclei at 24 h, Library stock concentration: 13.7 uM); -0.027% in test [2] (measured here: p53 positive nuclei at 24 h, Library stock concentration: 41 uM); 0.171% in test [2] (measured here: p53 positive nuclei at 24 h, Library stock concentration: 123 uM); 0.0792% in test [2] (measured here: p53 positive nuclei at 24 h, Library stock concentration: 370 uM); 61.6% in test [2] (measured here: p53 positive nuclei at 24 h, Library stock concentration: 1.111 mM). In addition, the p53-positive nuclei, normalised in test [2] (measured here: p53 positive nuclei at 24 h, Library stock concentration: 3.333 mM) is 3.81%; in test [2] (setting [22]) it was -0.148%.

As to `O=C1c2ccccc2C(=O)c2ccccc21`, the nuclei count, normalised is 102% in test [1] (setting [23]) and 96.8% in test [1] (setting [24]). Further, the p53-positive nuclei, normalised in test [2] (concentration not given here) is -0.00139% (inactive); in test [2] (setting [25]), -0.102%.

Consider `O=C1C(=O)c2cccc3cccc1c23`, for which the nuclei count, normalised was determined as 115% in test [1] (setting [7]); 118% in test [1] (setting [8]); 118% in test [1] (setting [9]); 109% in test [1] (setting [10]); 119% in test [1] (setting [11]); 112% in test [1] (setting [12]). Also, the nuclei count, normalised in test [1] (setting [13]) and in test [1] (setting [14]) was 115% in each case. Further, the p53-positive nuclei, normalised in test [2] (setting [15]) was 0.0597% (inactive); in test [2] (setting [16]), 0.0621% (inactive); in test [2] (setting [17]), 0.165% (inactive); in test [2] (setting [18]), 0.252% (inactive); in test [2] (setting [19]) it was -0.0696%; in test [2] (setting [20]), -0.0154%. The results for the p53-positive nuclei, normalised in test [2] (setting [21]) and in test [2] (setting [22]) were 0.208% and 0.327%, respectively.

On to `C[C@]12NC(Cc3ccccc31)c1ccccc12`, for which the nuclei count, normalised came out at 121% in test [1] (setting [3]) and 112% in test [1] (setting [4]). The p53-positive nuclei, normalised in test [2] (setting [5]) was -0.107% (inactive); in test [2] (setting [6]) it was -0.588%.

Consider `CCCCC/C=C\C/C=C\C/C=C\C/C=C\CCCC(=O)NCCF`, for which the nuclei count, normalised in test [1] (setting [23]) was found to be 90.3%; in test [1] (setting [24]) it was 90.8%. Besides, the figures for the p53-positive nuclei, normalised in test [2] (concentration not given here) and in test [2] (setting [25]) were 0.105% (inactive) and -0.0127%, respectively.
